This is part of a sample that, as a whole, favours compounds with a hit. Of some 83,000 tested, about 20% had one in any assay.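 Percent growth is the endpoint: 0 to 100 indicates growth inhibition (40 means 60% inhibition), 0 means no net growth, and negative values indicate cell death.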 A number with no mark means an inactive call. Active and inactive are the calls of the source. How the source made its calls: active means growth percent below 10; inactive means the rest.
Experiments:
Assay in all cases: NCI-60 one-dose screen, 48 h (100 = growth as untreated, 0 = no growth, -100 = all killed)
Details in all cases: 10 µM unless noted
HCT-15 colon = system: HCT-15 colon
HT29 colon = system: HT29 colon
SNB-75 CNS = system: SNB-75 CNS
SNB-19 CNS = system: SNB-19 CNS
U251 CNS = system: U251 CNS
PC-3 prostate = system: PC-3 prostate
SK-MEL-5 melanoma = system: SK-MEL-5 melanoma
UACC-62 melanoma = system: UACC-62 melanoma
LOX IMVI melanoma = system: LOX IMVI melanoma
SK-MEL-28 melanoma = system: SK-MEL-28 melanoma

Row | Structure (SMILES) | growth (HCT-15 colon) | growth (HT29 colon) | growth (SNB-75 CNS) | growth (SNB-19 CNS) | growth (U251 CNS) | growth (PC-3 prostate) | growth (SK-MEL-5 melanoma) | growth (UACC-62 melanoma) | growth (LOX IMVI melanoma) | growth (SK-MEL-28 melanoma)
1 | COc1ccc(-c2nc3sc4c(c3c(=O)[nH]2)CCCCCC4)cc1 | 27.7% | 14.3% | 49.4% | 66% | 46.8% | 70.2% | 53.1% | 24.6% |  | 
2 | CC(C)OP(=O)(OC(C)C)c1ncc(-c2ccc(C(F)(F)F)cc2)c(NC2CCCCCC2)n1 | -7.06% [33.3 µM] (active) | -68.3% [33.3 µM] (active) | -18.6% [33.3 µM] (active) | -27.9% [33.3 µM] (active) | -87.4% [33.3 µM] (active) | -68% [33.3 µM] (active) | -87.2% [33.3 µM] (active) | -64.8% [33.3 µM] (active) | -63.3% [33.3 µM] (active) | -74.5% [33.3 µM] (active)
3 | CCCCCc1c(C)[nH]c(/C=C2\N=C(c3ccc[nH]3)C=C2OCc2ccccc2)c1C | -60% [100 µM] (active) | -80.9% [100 µM] (active) | -78.1% [100 µM] (active) | -92.8% [100 µM] (active) | -93.7% [100 µM] (active) | -69.5% [100 µM] (active) | -66.9% [100 µM] (active) | -92.7% [100 µM] (active) | -62.6% [100 µM] (active) | 
4 | CC1C(C)N(C(=O)CCl)c2ccccc2N1C(=O)CCl (stereo not drawn) | -83.4% (active) | -73.5% (active) | -99.4% (active) | 8.21% (active) | -93.4% (active) | -36.6% (active) | -70.4% (active) | -76.8% (active) | -81.2% (active) | 
5 | COc1ccc2c3c(ccc2c1)C(=O)/C(=C\O)CC3 | 87.3% | 103% | 91.9% | 103% | 82.6% | 88.2% | 103% | 107% | 87.1% | 128%
6 | FC(F)(F)c1ccc(-c2cnc(-c3nn[nH]n3)nc2NC2CCCCCC2)cc1 | 38.7% [50 µM] | 66.8% [50 µM] | 93.7% [50 µM] | 41.3% [50 µM] | 33.8% [50 µM] | 28.5% [50 µM] | 71% [50 µM] | 41.6% [50 µM] | 41.6% [50 µM] | 74.1% [50 µM]
7 | NS(=O)(=O)c1cc2c(cc1Cl)NC=NS2(=O)=O | 102% | 94.7% | 96.3% | 107% | 99.7% | 100% | 107% | 103% | 99.6% | 108%
8 | NC(=NCCCCCCN=C(N)/N=C(\N)Nc1ccc(Cl)cc1)/N=C(\N)Nc1ccc(Cl)cc1 | 17.2% | 7.91% (active) | -7.16% (active) | 13.7% | -5.76% (active) | 20.7% | -95.7% (active) | 8.7% (active) | 23.4% | 32.8%
9 | C[C@H](C(=O)N[C@@H](Cc1ccc(-c2ccccc2)cc1)C(=O)NC1CC(C)(C)N(C)C(C)(C)C1)c1ccc(-c2ccccc2)c(F)c1 | -81.2% (active) | -76.2% (active) | -29% (active) | -72.6% (active) | -74.7% (active) | -70.5% (active) | -94.7% (active) | -57.6% (active) | -83.8% (active) | 
10 | CCCCCCCCCCCCCCCCNC(=O)Nc1ccc2ccccc2c1 | 103% | 107% | 98.1% | 96.9% | 105% | 91.5% | 99.4% | 92.7% | 101% | 
11 | COc1ccc(C2=NN(C(C)=O)C(c3cccc(Nc4ccnc5cc(Cl)ccc45)c3)C2)cc1 (stereo not drawn) | 44.8% | 7.9% (active) | 56.4% | 56.5% | 51% | 31% | 43.7% | 68.6% | 42.7% | 
12 | CN(C)CCCN=c1cc2c(=O)n(CCCN(C)C)c(=O)c3c(NCCCN(C)C)cc4c(O)n(CCCN(C)C)c(=O)c1c4c3-2 | 13.7% | -42.2% (active) | -66.9% (active) | 10.7% | 3.63% (active) | 12.1% | -82.4% (active) | -49.3% (active) | -42.3% (active) | 
13 | COc1ccc2c(c1)sc1nc(-c3ccc(Br)cc3)cn12 | 110% | 108% | 112% | 115% | 99.5% | 101% | 76.4% | 86.2% | 99.1% | 112%
14 | NS(=O)(=O)c1ccc(-n2ncc3c(SCc4ccccc4)ncnc32)cc1 | 93.7% | 94.1% | 102% | 93.9% | 98.3% | 90.9% | 79.5% | 92.8% | 92.8% | 
15 | [N-]=[N+]=NCc1cccc(/C(O)=C/C(=O)C(=O)O)c1 | 113% | 83.9% | 73.6% | 101% | 103% | 97.3% | 106% | 92.4% | 92.6% | 
16 | NC(=O)c1cc(Br)cc(Br)c1NS(=O)(=O)c1ccccc1 | 100% | 110% | 68.2% | 105% | 108% | 89.2% | 98.2% | 94.9% | 99.4% | 110%
17 | COc1ccc(C(=O)COc2ccc(/C=C3\Oc4ccc5ccccc5c4C3=O)cc2)cc1 | 126% | 111% | 75.5% | 85% | 99.5% | 81% | 95.7% | 95.9% | 93.5% | 
18 | N#Cc1c(NC(=O)c2ccco2)[n+]([O-])c2ccccc2[n+]1[O-] | 116% | 109% | 104% | 96.8% | 106% | 130% | 91% | 81% | 98.3% | 
19 | O=C(N/N=C/c1cccc(O)c1)c1ccc(C(F)(F)F)nc1Nc1cccc(C(F)(F)F)c1 | 11.5% | 7.96% (active) | -5.22% (active) | 26.2% | 2.76% (active) | -8.91% (active) | 8.39% (active) | 0.893% (active) | -18.2% (active) | 24.7%
20 | CSc1nc(N)c2c(n1)N(C)C=NS2(=O)=O | 103% | 124% | 93.3% | 107% | 103% | 94.7% | 104% | 97.4% | 98.3% | 122%
21 | Clc1ccc2c(c1)C(Br)c1cc(Cl)cc(Cl)c1-2 (stereo not drawn) | 78.1% | 111% | 73.5% | 90.9% | 79.5% | 82.6% | 51.2% | 66.1% | 4.27% (active) | 
22 | CC(=O)N1N=C(c2ccc(Nc3nc(NCCO)nc(NCCO)n3)cc2)CC1c1ccc(Cl)cc1 (stereo not drawn) | 94.5% | 86.8% | 84.7% | 86.3% | 94.3% | 81.4% | 98.3% | 107% | 93.6% | 104%
23 | COc1ccc(CNC(=O)c2c(C)n([O-])c3cc(F)c(F)cc3[n+]2=O)cc1 | 36.8% | 93% | 93% | 93.9% | 94.9% | 94% | 97.5% | 87.7% | 57.1% | 
24 | C(#Cc1ccccc1C#Cc1ccccn1)c1ccc(OCCCCCCOc2ccc(C#Cc3ccccc3C#Cc3ccccn3)cc2)cc1 | 41.2% | 93% | 92.6% | 72.5% | 50.3% | 39.6% | 20.6% | 23.9% | 14.7% | 81.8%
25 | COc1ccc(Oc2ccccc2NC(=O)CNC(=O)c2cccc3ccccc23)cc1 | 17.2% [5 µM] | 2.75% [5 µM] (active) | 41.6% [5 µM] | 51.4% [5 µM] | 16.9% [5 µM] | 21.5% [5 µM] | 10.3% [5 µM] | 37.5% [5 µM] | 22.3% [5 µM] | 
26 | O=C(Nc1ccc2c(c1)C(=O)c1ccccc1-2)c1ccccc1 | 67.2% | 35.8% | 86.6% | 73% | -13.9% (active) | 92.9% | 97.9% | 90.2% | 73.2% | 105%
27 | COc1ccc(C2=NN(C=O)C(c3cccc(Nc4ccnc5cc(Cl)ccc45)c3)C2)cc1 (stereo not drawn) | 16.6% | 4.88% (active) | 8.36% (active) | 40% | 19.6% | 22.8% | -21.5% (active) | 32.3% | 25% | 
28 | CSc1nc(-c2ccc(O)cc2O)c2c(=O)[nH]c(Nc3ccc(S(=O)(=O)Nc4nc(C)cc(C)n4)cc3)nc2n1 | 104% | 113% | 73.1% | 96.1% | 100% | 88% | 109% | 92.7% | 99% | 
